Assays:
[1] = system: Vero E6 infected with SARS-CoV-2; test: morphology score (similarity to uninfected cells); higher = more like uninfected cells; conditions: 24 h
[2] = system: Vero E6 infected with SARS-CoV-2; test: SARS-CoV-2 infection rate relative to infected DMSO; higher = more infection, active = 60 or less; conditions: 24 h

SMILES | morphology score [1] | SARS-CoV-2 infection rate [2]
COc1cc(C(=O)NC2CCN(C)CC2)c(F)cc1Nc1ncc2c(n1)N(C1CCCC1)CC(F)(F)C(=O)N2C (0.833333 µM) | -0.193 | 100% (inactive)
COC(=O)[C@H]1[C@H]2C[C@@H]3c4[nH]c5cc(OC)ccc5c4CCN3C[C@H]2C[C@@H](OC(=O)c2cc(OC)c(OC)c(OC)c2)[C@@H]1OC [reserpine] (10 µM) | 0.127 | 110% (inactive)
CC1(C)CCC(C)(C)c2cc(NC(=O)c3ccc(C(=O)O)cc3)ccc21 [tamibarotene] (10 µM) | 0.135 | 108% (inactive)
Cn1nccc1Nc1nccc(-c2ccn([C@H](CO)c3ccc(Cl)c(F)c3)c(=O)c2)n1 (0.833333 µM) | 0.0519 | 106% (inactive)
O=C(/C=C/c1cccc(S(=O)(=O)Nc2ccccc2)c1)NO [belinostat] (10 µM) | 0.0182 | 97.5% (inactive)
O=C1CCCN1CC#CCN1CCCC1 [oxotremorine-sesquifumarate] (10 µM) | 0.062 | 100% (inactive)
CC(=O)N[C@H]1[C@H]([C@H](O)[C@H](O)CO)OC(C(=O)O)=C[C@@H]1NC(=N)N [zanamivir] (10 µM) | 0.113 | 108% (inactive)
COC[C@H](NC(=O)c1cnc(C)s1)C(=O)N[C@@H](COC)C(=O)N[C@@H](Cc1ccccc1)C(=O)[C@@]1(C)CO1 [oprozomib] (0.833333 µM) | -0.312 | 108% (inactive)
CO/N=C(\C(=O)N[C@@H]1C(=O)N2C(C(=O)OCOC(=O)C(C)(C)C)=C(/C=C\c3scnc3C)CS[C@H]12)c1csc(N)n1 [cefditoren-pivoxil] (10 µM) | 0.149 | 99.5% (inactive)
O=C(NOCCO)c1cc(CN2OCCCC2=O)c(F)c(F)c1Nc1ccc(I)cc1F (0.833333 µM) | -0.175 | 96.5% (inactive)
O=c1[nH]c([C@@H]2CCCN2)nc2c1oc1ccc(Cl)cc12 (0.833333 µM) | 0.106 | 104% (inactive)
NC(=O)CN1Cc2ccccc2OC1=O [caroxazone] (10 µM) | 0.0974 | 100% (inactive)
CC(=O)N1CCN(c2ccc(OC[C@@H]3CO[C@@](Cn4ccnc4)(c4ccc(Cl)cc4Cl)O3)cc2)CC1 (racemic) [ketoconazole] (10 µM) | 0.0784 | 108% (inactive)
COC(=O)C1=C(C)NC(C)=C(C(=O)OCCSc2ccccc2)[C@@H]1C (10 µM) | 0.0793 | 94.5% (inactive)
COc1ccc2cc(C(C)C(=O)Oc3ccc(C(N)=S)cc3)ccc2c1 (configuration not stated) (10 µM) | 0.117 | 97% (inactive)
CC(C)NCCCn1c(Sc2cc3c(cc2I)OCO3)nc2c(N)ncnc21 (0.833333 µM) | 0.255 | 96.5% (inactive)
O=C1CC2(CCCC2)CC(=O)N1CCCCNC[C@H]1COc2ccccc2O1 (racemic) (10 µM) | -0.0862 | 108% (inactive)
CC[C@H](C)[C@@H]1NC(=O)[C@H](Cc2ccc(OC)cc2)NC(=O)CCCSC[C@@H](C(=O)N2CCC[C@H]2C(=O)N[C@@H](CC(C)C)C(=O)NCC(N)=O)NC(=O)[C@H](CC(N)=O)NC(=O)[C@H](CCC(N)=O)NC1=O [carbetocin] (10 µM) | 0.123 | 118% (inactive)
O=P(O)(O)C(O)(Cc1cccnc1)P(=O)(O)O [risedronate] (10 µM) | 0.123 | 89% (inactive)
COc1ccc(CCCO[C@@H](Cn2ccnc2)c2ccc(OC)cc2)cc1 (0.833333 µM) | 0.00702 | 107% (inactive)
CN1CCN2c3c(cccc31)[C@@H]1CN(CCCC(=O)c3ccc(F)cc3)CC[C@@H]12 [lumateperone] (10 µM) | 0.348 | 86% (inactive)
O=C1N(c2ccccc2)c2ccccc2C1(Cc1ccncc1)Cc1ccncc1 [linopirdine] (10 µM) | 0.249 | 91% (inactive)
COc1ccc(/C=C/C(=O)O)cc1 [trans-4-methoxycinnamic-acid] (10 µM) | 0.07 | 106% (inactive)
CCCC[C@H]1C(=O)N(c2ccccc2)N(c2ccc(O)cc2)C1=O [oxyphenbutazone] (0.833333 µM) | 0.131 | 102% (inactive)
CCCCNc1ncc(-c2ccc(CN3CCOCC3)cn2)c(N[C@H]2CC[C@H](O)CC2)n1 (10 µM) | 0.102 | 113% (inactive)
O=C1O[C@H]([C@@H](O)CO)C([O-])=C1O.[Na+] [sodium-ascorbate] (10 µM) | 0.159 | 95.5% (inactive)

Source: the supplement of paper PMC13380429
